According to ChEMBL document CHEMBL1961873, “Compounds: GSK PKIS; Assays: Nanosyn kinase panel” (2012):

Experiments:
[1] = target: T1, Mitogen-activated protein kinase 12 (Homo sapiens) (UniProt P53778); settings: at 1 µM;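 further: values are averaged p38gamma kinase inhibition readings, compounds tested at 1 µM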
T1 sequence (whole entry): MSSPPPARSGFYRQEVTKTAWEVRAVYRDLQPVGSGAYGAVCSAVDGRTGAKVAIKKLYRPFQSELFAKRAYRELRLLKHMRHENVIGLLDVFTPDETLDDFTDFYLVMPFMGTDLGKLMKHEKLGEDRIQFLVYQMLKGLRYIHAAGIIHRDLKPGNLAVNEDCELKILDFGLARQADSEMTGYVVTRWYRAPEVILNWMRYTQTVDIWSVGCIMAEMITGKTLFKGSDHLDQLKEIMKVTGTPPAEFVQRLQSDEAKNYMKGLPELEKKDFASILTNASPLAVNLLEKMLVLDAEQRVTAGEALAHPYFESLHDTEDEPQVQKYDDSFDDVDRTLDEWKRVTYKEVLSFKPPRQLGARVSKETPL

[2] = target: SRSF protein kinase 1 (Homo sapiens) (UniProt Q96SB4); settings: at 0.1 µM
[3] = target: SRSF protein kinase 1 (Homo sapiens) (UniProt Q96SB4); settings: at 1 µM
[4] = target: Phosphatidylinositol 4,5-bisphosphate 3-kinase catalytic subunit alpha isoform (Homo sapiens) (UniProt P42336); settings: at 0.1 µM
[5] = target: Phosphatidylinositol 4,5-bisphosphate 3-kinase catalytic subunit alpha isoform (Homo sapiens) (UniProt P42336); settings: at 1 µM
[6] = target: T2, Phosphatidylinositol 4,5-bisphosphate 3-kinase catalytic subunit delta isoform (Homo sapiens) (UniProt O00329); settings: at 0.1 µM
T2 sequence (whole entry): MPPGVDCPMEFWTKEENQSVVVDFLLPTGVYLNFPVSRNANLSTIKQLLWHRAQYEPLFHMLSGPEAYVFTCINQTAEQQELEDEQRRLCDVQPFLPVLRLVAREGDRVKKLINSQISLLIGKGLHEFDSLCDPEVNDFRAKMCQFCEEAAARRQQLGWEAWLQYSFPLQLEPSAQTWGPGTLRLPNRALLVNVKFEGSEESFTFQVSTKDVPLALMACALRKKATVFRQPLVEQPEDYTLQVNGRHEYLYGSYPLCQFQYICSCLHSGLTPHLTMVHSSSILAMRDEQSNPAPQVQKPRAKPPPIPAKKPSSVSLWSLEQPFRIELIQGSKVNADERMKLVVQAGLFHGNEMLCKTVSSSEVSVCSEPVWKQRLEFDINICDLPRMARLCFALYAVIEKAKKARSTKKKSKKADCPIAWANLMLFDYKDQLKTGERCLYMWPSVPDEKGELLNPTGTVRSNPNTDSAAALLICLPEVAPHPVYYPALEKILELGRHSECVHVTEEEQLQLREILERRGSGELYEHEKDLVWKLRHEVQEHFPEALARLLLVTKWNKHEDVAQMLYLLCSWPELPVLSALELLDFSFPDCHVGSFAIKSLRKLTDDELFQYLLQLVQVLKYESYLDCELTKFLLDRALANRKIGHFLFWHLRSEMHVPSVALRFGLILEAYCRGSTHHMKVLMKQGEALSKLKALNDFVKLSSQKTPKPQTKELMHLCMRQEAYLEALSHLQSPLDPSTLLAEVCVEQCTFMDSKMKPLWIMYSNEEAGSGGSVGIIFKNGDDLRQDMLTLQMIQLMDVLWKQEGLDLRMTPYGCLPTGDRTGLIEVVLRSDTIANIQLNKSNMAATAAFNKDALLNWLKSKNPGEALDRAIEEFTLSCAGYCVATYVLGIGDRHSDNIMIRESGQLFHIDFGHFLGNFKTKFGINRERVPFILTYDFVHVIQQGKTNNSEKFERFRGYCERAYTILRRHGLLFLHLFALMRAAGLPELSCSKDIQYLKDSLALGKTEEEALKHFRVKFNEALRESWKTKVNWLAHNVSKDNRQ

[7] = target: T2, Phosphatidylinositol 4,5-bisphosphate 3-kinase catalytic subunit delta isoform (Homo sapiens); settings: at 1 µM
[8] = target: Phosphatidylinositol 4-kinase beta (Homo sapiens) (UniProt Q9UBF8); settings: at 0.1 µM
[9] = target: Phosphatidylinositol 4-kinase beta (Homo sapiens) (UniProt Q9UBF8); settings: at 1 µM
[10] = target: Sphingosine kinase 1 (Homo sapiens) (UniProt Q9NYA1); settings: at 0.1 µM;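 further: mean percent inhibition of SPHK1 activity, measured within the GSK PKIS screening panel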
Sphingosine kinase 1 (Homo sapiens), sequence (Q9NYA1 whole entry): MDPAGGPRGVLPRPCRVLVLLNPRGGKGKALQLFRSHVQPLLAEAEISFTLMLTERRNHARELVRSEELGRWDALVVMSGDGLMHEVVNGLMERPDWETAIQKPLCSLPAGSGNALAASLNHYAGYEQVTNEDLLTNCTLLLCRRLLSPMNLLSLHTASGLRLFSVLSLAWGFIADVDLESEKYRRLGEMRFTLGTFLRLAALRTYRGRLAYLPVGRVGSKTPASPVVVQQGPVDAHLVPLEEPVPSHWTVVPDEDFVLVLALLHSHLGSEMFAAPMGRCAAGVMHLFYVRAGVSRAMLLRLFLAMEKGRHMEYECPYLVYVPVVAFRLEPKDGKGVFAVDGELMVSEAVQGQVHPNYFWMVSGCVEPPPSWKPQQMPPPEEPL

SRSF protein kinase 1 (Homo sapiens), sequence (Q96SB4 whole entry, canonical isoform): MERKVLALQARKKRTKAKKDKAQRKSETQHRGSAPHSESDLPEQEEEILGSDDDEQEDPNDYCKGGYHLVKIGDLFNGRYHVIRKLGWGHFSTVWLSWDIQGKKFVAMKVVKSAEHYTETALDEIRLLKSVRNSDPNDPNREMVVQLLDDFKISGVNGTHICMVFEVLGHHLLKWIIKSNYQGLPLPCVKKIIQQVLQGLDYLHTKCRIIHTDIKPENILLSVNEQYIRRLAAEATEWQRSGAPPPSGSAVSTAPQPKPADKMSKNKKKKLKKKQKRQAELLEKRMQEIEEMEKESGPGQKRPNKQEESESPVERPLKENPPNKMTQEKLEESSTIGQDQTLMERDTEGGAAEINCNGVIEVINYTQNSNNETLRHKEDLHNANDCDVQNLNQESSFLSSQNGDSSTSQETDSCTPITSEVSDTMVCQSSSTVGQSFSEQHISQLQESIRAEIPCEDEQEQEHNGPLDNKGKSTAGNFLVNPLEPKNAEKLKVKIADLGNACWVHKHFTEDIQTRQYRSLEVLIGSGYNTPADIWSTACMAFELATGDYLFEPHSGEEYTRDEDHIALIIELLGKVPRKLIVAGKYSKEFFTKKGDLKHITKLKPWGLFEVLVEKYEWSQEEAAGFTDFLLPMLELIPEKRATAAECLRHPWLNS
Phosphatidylinositol 4-kinase beta (Homo sapiens), sequence (Q9UBF8 2-816 limits assumed): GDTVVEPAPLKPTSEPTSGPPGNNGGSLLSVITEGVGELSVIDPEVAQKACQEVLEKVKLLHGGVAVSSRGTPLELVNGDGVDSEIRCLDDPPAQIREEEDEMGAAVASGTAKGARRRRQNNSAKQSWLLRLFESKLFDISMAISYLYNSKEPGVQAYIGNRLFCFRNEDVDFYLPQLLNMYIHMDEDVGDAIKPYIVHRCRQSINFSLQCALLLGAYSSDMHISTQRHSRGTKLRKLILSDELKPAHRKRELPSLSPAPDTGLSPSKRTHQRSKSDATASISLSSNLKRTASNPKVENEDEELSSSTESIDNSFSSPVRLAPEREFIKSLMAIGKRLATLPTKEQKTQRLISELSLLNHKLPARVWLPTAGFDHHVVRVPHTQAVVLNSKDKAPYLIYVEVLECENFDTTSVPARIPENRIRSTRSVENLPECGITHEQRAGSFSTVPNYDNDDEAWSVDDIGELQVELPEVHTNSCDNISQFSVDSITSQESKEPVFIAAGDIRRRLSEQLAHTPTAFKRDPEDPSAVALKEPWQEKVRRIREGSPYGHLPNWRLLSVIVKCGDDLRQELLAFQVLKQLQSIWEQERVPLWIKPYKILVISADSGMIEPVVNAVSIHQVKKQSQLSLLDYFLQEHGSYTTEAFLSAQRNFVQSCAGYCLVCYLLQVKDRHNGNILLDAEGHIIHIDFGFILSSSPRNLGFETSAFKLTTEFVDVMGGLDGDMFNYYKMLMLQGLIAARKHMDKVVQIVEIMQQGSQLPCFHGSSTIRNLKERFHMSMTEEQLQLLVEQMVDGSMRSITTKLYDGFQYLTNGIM
Phosphatidylinositol 4,5-bisphosphate 3-kinase catalytic subunit alpha isoform (Homo sapiens), sequence (P42336 whole entry, canonical isoform): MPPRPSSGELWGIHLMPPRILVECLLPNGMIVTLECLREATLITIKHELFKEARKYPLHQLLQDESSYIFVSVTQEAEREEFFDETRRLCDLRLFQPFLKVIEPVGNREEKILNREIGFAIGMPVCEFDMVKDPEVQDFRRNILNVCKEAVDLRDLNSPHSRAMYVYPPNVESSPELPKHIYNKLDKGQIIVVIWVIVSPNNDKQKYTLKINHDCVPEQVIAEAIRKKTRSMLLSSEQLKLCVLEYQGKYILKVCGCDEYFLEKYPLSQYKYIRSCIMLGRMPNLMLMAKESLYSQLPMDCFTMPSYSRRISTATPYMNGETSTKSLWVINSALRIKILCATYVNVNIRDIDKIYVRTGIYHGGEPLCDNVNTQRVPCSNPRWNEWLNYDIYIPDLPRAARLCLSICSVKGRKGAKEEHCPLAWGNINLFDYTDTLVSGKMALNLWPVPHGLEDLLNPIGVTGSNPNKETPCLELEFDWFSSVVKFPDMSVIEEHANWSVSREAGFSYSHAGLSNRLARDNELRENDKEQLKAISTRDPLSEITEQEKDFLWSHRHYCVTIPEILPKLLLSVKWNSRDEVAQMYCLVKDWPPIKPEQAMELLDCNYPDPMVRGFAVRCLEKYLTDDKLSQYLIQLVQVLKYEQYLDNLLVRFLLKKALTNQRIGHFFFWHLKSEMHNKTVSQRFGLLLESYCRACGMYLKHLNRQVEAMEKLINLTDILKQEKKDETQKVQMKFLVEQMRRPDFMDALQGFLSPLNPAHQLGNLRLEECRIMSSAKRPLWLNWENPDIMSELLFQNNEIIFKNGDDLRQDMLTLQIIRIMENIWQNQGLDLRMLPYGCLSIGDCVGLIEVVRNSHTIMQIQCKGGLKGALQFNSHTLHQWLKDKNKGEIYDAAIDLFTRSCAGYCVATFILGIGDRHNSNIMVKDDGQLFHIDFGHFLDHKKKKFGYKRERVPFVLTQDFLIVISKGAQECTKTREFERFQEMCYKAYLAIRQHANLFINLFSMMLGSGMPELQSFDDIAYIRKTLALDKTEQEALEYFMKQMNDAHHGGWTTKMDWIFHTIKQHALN

Row | SMILES | inhibition [1] [%] | inhibition [2] [%] | inhibition [3] [%] | inhibition [4] [%] | inhibition [5] [%] | inhibition [6] [%] | inhibition [7] [%] | inhibition [8] [%] | inhibition [9] [%] | inhibition [10] [%]
1 | Cc1ccc(C(=O)NC2CC2)cc1-c1ccc2[nH]ncc2c1 | -1.96 | -0.04 | 1.22 | -3.9 | -3.53 | -1.94 | -0.26 | 4.33 | -2.52 | -0.6
2 | CCn1c(-c2nonc2N)nc2c(C#CC(C)(C)O)nc(OCCNC)cc21 | 6.39 | -3.96 | -2.97 | 5.21 | 4.34 | 1.6 | 1.55 | -2.53 | 3.94 | -1.43
3 | COc1cccc(-n2nc(C)c3c(N/N=C(\C)c4ccncc4)ncnc32)c1 | 0.35 | -2.19 | -2.27 | -0.84 | -0.14 | -1.39 | 6.02 | -2.42 | -3.63 | 1.12
4 | COc1cc2ncnc(Nc3ccc(C)c(O)c3)c2cc1OC | 4.08 | -1.2 | -0.28 | 4.07 | 7.27 | 1.27 | 4.88 | -1.03 | -0.17 | 4.48
5 | NS(=O)(=O)c1cccc(-c2cc3ccncc3cc2OCc2ccccc2)c1 | 3.69 | -1.98 | -2.89 | 4.56 | 6.5 | 2.08 | 5.47 | -1.89 | -5.37 | 0.1
6 | COC(=O)c1cncc(/C=C/c2c(C)cc(O)cc2C)c1 | 1.22 | 0.45 | 2.47 | 2.59 | 2.56 | 3.23 | 2.23 | 2.65 | 0.11 | 2.52
7 | Cc1ccc(Nc2ccnc(Nc3cccc(C(N)=O)c3)n2)cc1O | 1.74 | -1.01 | 1.41 | 1.78 | 3.39 | 2.88 | 9.7 | 3.13 | 1.94 | 0.79
8 | COc1ccc2ncnc(Nc3ccc(OCc4ccccc4)cc3)c2c1 | 1.88 | -1.2 | -0.4 | 2.14 | 1.05 | 1.99 | 2.84 | 1.57 | 1.15 | -0.95
9 | NC(=O)c1cccc(Nc2nccc(Nc3cccc(F)c3)n2)c1 | 1.35 | -2.36 | -1.96 | -0.28 | 1.22 | -1.45 | -4.65 | 3.27 | 1.27 | 0.35
10 | NS(=O)(=O)c1ccc(-c2cc3ccncc3cc2OCc2ccccc2)cc1 | 2.36 | -1.87 | 0.04 | 3.71 | 4.7 | 1.97 | 2.98 | 3.31 | 0.15 | 1.82
11 | COc1cccc(-n2ncc3c(N/N=C/c4ccc(C)cc4)ncnc32)c1 | 6.67 | -3.85 | -1.68 | 5.44 | 7.64 | 1.43 | 5.9 | -1.45 | 3.16 | 3.47
12 | C[C@@H](Oc1cc(-n2cnc3ccc(OCC4CCN(C)CC4)cc32)sc1C(N)=O)c1ccccc1C(F)(F)F | -2.08 | -0.56 | 1.16 | -1.6 | 13.3 | 2.19 | 55.9 | 6.54 | 0.1 | 0.59
13 | C[C@@H](Oc1cc(-n2cnc3ccc(OC[C@@H](O)CO)cc32)sc1C(N)=O)c1ccccc1Cl | -1.21 | -0.36 | -1.3 | -0.06 | 13.4 | 1.99 | 34.9 | 3.09 | -1.09 | -2.33
14 | Cc1ccc2c(-c3ccnc(Nc4cccc(C(F)(F)F)c4)n3)c(-c3ccccc3)nn2n1 | 5.59 | -3.32 | -2.03 | 3.95 | 5.13 | 0.26 | 2 | 0.44 | -2.31 | 0.67
15 | COc1cc(/C=N/Nc2ncnc3c2cnn3C(C)C)ccc1O | 1.85 | -0.73 | 1.12 | 19 | 70.5 | 20.9 | 71.3 | -8.74 | 26.5 | 0.17
16 | Cc1nc(-c2ccccc2)n2nc(NCCCN3CCOCC3)ncc12 | 2.42 | -2.28 | -2.05 | 1.91 | 1.2 | -0.22 | 0.85 | 4.37 | 0.1 | 0.59
17 | c1ccc(Nc2ncc(-c3ccccc3)o2)cc1 | 5.26 | -2.25 | -2.19 | 5.87 | 6.84 | 1.87 | 4.99 | 5.07 | -3.06 | 2.26
